# From PubChem
# Hits are enriched below; roughly 12% of the tested compounds scored in any of these assays.
# FMDV inh – High Throughput Screening for Foot and Mouth Disease Virus Antivirals; AID 1159524, 2015; FMDV antiviral cell-based qHTS; 410,000 compounds, 1.2% hits; Potency, µM (doses to about 57.9 µM), for the others: top-dose activity change, negative = inhibition, hits mostly inhibitors; calls by dose curve; tested in HEK293T cells; note: read-out not given here; potency is the fitted concentration of half-maximal effect; % is set by controls: 0 for no effect and ±100 for the full control effect; nearly all actives have a fitted effect of over 45% in size
# Sm TGR block – qHTS Assay for the Inhibitors of Schistosoma Mansoni Peroxiredoxins; Schistosoma mansoni thioredoxin glutathione reductase (TGR), Q962Y6; purified TGR, DTNB reduction, TNB absorbance 405 nm; Potency, µM (top dose mostly 114 µM), inactives show at the highest dose activity change, negative = inhibition, most hits filed as inhibitors; 360,000 compounds, 3% hits; AID 485364, 2010; active = well fitted inhibition curve with a large enough effect; inconclusive = small, poorly fitted or top-dose-only effect; inactive = no such curve, though single readings can be large or run the other way; note: potency is the fitted concentration of half-maximal effect; % is set by controls: 0 for no effect and ±100 for the full control effect; nearly all actives have a fitted effect of over 60% in size
#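 Kinetic colorimetric format: TGR-catalysed, NADPH-driven DTNB reduction monitored via TNB absorbance. Enzyme dispensed at 20 nM; compound exposure 15 min at room temperature before reaction start.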
# Shiga inhibitor – A qHTS for Small Molecule Inhibitors of Shiga Toxin; Vero cells, Shiga toxin protein synthesis inhibition reporter; inhibition, % at 38.7 µM; 290,000 compounds, 9.2% hits; AID 2315, 2010; in the data active = inhibition mostly above about 28%, no sharp cut-off; inactive = mostly below about 43%; note: 0% is about no effect
# CHX counter – Cycloheximide Counterscreen for Small Molecule Inhibitors of Shiga Toxin; 300,000 compounds, 12% hits; cell reporter, cycloheximide protein synthesis inhibition counterscreen; max response, %; in the data active = max response mostly above about 13%, no sharp cut-off; inactive = mostly below about 14%; note: read at 38.3 µM for the half of the compounds with a filed dose; 0% is about no effect
# An asterisk follows results filed as active; ? = inconclusive; · = not tested or not shown; + = active, no number.
SMILES,FMDV inh,Sm TGR block,Shiga inhibitor,CHX counter
CCC(=O)Nc1cccc(NC(=O)c2ccc3c(c2)OCCO3)c1,·,-9%,56*,50*
CCN1C(=O)[C@H]2[C@@H](c3ccc(C)cc3)N3C(=O)N(c4ccc(C)cc4)C(=O)[C@@]3(CC)[C@H]2C1=O,15%,-7%,·,·
Cc1cccc(OCC(=O)Nc2ccccc2C(F)(F)F)c1,25%,0%,81*,14
COc1cc(NC(=O)N2CCC(CN3CCOCC3)CC2)cc(OC)c1OC,-12%,4%,·,·
O=[N+]([O-])c1ccc(N2CCCCC2)s1,6%,3%,-5,18*
Cc1nc(N2CCCC2)ncc1C(=O)N1CCN(c2ccccc2F)CC1,-11%,-1%,·,·
Cc1cccc(C(=O)NC(=S)NNC(=O)c2ccc(Cl)cc2)c1,?,3%,5,-5
COc1cccc(-n2c(-c3ccc(Cl)cc3)cc3c2CC(C)(C)CC3=O)c1,-7%,-3%,·,·
O=C1C[C@@H](c2ccc(O)cc2)Oc2cc(O[C@@H]3O[C@H](CO)[C@@H](O)[C@H](O)[C@H]3O)cc(O)c21,·,·,-4,7
CCN1CCN(C(=O)/C=C/c2c(F)cccc2Cl)CC1,-5%,-1%,15*,10
Cc1ccc(NC(=O)c2cc3ccccc3cc2O)cc1,33%,-3%,79*,40*
O=C(/C=C\Nc1ccc2c(c1)OCO2)c1ccc(Cl)s1,?,4%,71*,57*
COC(=O)Nc1nc2ccc(SC(C)C)cc2[nH]1,45%,0%,·,·
CN1C(C(=O)Nc2cccc(O)c2)=CC(c2ccco2)=NS1(=O)=O,-27%,-5%,8,10*
Cc1ccc(CSc2ncc(Cl)c(C(=O)NCCc3ccc(S(N)(=O)=O)cc3)n2)cc1,?,-8%,·,·
COc1cc(NC(=O)C2CCN(C(=O)c3sc4nc[nH]c(=O)c4c3C)CC2)cc(OC)c1OC,-8%,1%,·,·
CC(C)/C=C1\CC/C(=C\c2ccc(N(C)C)cc2)C1=O,-4%,-33%,77*,35*
Cc1ccc(C(=O)N2Cc3ccccc3CC2C(=O)O)cc1 (stereo unspecified),·,6%,-5,-3
Cc1ccccc1NC(=O)CSc1nc2ccc(NC(=O)c3ccccc3)cc2s1,-14%,1%,·,·
CC(C)CCNC(=S)Nc1ccccn1,4%,45µM*,-2,-3
c1ccc(OCCOc2cccc3cccnc23)cc1,25%,9%,68*,33*
CCOc1ccccc1OCC(=O)NCc1ccco1,·,20µM*,-9,-4
Cc1ccc(C(=O)C(C)Sc2nnc(N)s2)cc1 (stereo unspecified),-2%,-7%,25,15*
Nc1nonc1C(=O)N/N=C/c1cccc([N+](=O)[O-])c1,72%,1%,+,27*
Cc1c(O)c2c3c(cccc3c1O)C(=O)N(c1ccccc1)C2=O,22µM*,-6%,-6,-3
SMILES,FMDV inh,Sm TGR block,Shiga inhibitor,CHX counter
Clc1cccc(Cl)c1Cn1ccc(C2CC2)n1,31%,1%,64*,41*
O=C(Cn1c(=O)nc(-c2ccccc2)c2ccccc21)NCCc1ccc(Cl)cc1,7%,4%,·,·
Cc1cc(C)nc(/N=c2/ssnc2Cl)c1,28µM*,-5%,-6,-3
O=C(Cc1ccc(Cl)cc1)N1CCOCC1,8%,-17%,-7,-3
CCC(CC)C(=O)Nc1nc(-c2ccc3c(c2)CCN3C(=O)C2CC2)c(C)s1,11µM*,-10%,-6,-5
CC[C@H](C)[C@H](NC(=O)[C@H](Cc1ccc(O)cc1)NC(=O)[C@@H]1CCCN1C(=O)[C@H](CCCCN)NC(=O)[C@@H](N)CCCCN)C(=O)N[C@@H](CC(C)C)C(=O)O,·,·,24,-4
CCC(CC)C(=O)N(C)c1c(C)nc2c(OCC3CCCCC3)cccn12,0%,·,·,·
Cc1ccc2nc(Cl)c(/C=N/Nc3ccc(C(=O)O)cc3)cc2c1,-27%,-22%,36,32*
COc1ccc(CSc2n[nH]c(C)n2)cc1[N+](=O)[O-],7%,6%,13,6
COc1ccc(-c2nc3ccccc3o2)cc1NC(=O)c1ccc(-c2cccc(Cl)c2C)o1,-8%,1%,·,·
CCO[C@H]1[C@H](NC(=O)c2cccnc2)c2ccccc2C12CCN(C(=O)c1ccoc1)CC2,-6%,·,·,·
Cc1nc2ccc(N=NC3=C(O)CC(C)(C)CC3=O)cc2s1,0%,-12%,110*,96*
CCc1nc2cc(C(=O)N3CCC[C@H]3CO)cc(NC(=O)c3ccccc3OC)c2n1C,3%,·,·,·
COc1ccc2c(c1)sc1nc(-c3ccccc3)cn12,7.9µM*,-17%,-27,-9
